hERG WT inh = blocks the wildtype human KCNH2 potassium channel | AID 720551 | activity change, % at 1.84 µM | 340,000 compounds, 0.37% hits | Q12809 | U2OS, BacMam KCNH2, thallium flux FluxOr; hits give low values;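 active means maximum activity change below -70%; inconclusive means maximum activity change between -70% and -50%; inactive means maximum activity change above -50%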
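U2OS cells transduced with wild-type KCNH2 virus are loaded with FluxOr dye for 45 min, and thallium flux is measured in kinetic reads before and after stimulation buffer. Rate constants are normalized to DMSO controls.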
GLP-1R inv ag = acts as inverse agonist at human GLP-1 receptor. HEK293 GLP-1R CRE-luciferase, luminescence, 24 h; GLP-1R form is constitutively active. Potency, µM (titrated, usually from 38.3 µM), hits mostly inhibitors. 410,000 compounds, 1.6% hits. AID 624417; further: nearly all actives have a fitted effect of over 55% in size
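Readout was luciferase luminescence, measured 12 min after detection reagent at room temperature. Beforehand, GLP-1R reporter HEK293 cells had sat 12 h, then received compounds for 24 hr at 37 deg C.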
GLS inhibitor = blocks human kidney-isoform glutaminase activity; O94925; GLS enzymatic activity, qHTS titration; Potency, µM (highest dose often 45.5 µM), usual class: inhibitors; 410,000 compounds, 0.21% hits; AID 624170
Target sequence (O94925 whole entry, looked up, canonical isoform): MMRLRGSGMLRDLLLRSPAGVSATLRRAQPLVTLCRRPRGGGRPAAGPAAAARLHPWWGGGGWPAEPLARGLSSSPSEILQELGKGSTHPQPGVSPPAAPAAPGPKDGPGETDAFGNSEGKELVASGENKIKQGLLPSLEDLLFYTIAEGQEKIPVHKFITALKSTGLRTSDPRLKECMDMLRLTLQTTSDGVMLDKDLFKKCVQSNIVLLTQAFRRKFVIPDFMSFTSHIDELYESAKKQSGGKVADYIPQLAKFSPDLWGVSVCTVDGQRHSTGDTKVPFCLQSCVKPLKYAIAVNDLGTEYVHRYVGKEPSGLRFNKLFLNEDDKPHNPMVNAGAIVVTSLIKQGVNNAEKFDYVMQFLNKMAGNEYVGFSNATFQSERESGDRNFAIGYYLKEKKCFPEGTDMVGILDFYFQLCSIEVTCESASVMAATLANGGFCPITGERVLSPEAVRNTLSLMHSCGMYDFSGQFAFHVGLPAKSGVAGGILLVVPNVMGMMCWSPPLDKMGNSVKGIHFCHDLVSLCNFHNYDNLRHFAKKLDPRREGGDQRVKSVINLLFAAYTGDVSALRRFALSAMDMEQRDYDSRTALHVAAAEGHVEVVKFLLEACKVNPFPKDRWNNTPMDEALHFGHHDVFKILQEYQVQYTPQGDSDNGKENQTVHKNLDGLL
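Assay buffer: 45 mM KH2PO4 pH 8.2, 0.02% Tween-20. hKGA acts on L-glutamine (1 mM solution added); product glutamate is reported by an oxidase/peroxidase Amplex Red coupling, with fluorescence taken at baseline and 30 min.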
GLP-1R agonist = GLP-1 receptor (human) agonism; P43220; HEK293 GLP-1R CRE-luciferase, luminescence, 4-6 h; cells express a hypersensitive GLP-1R form; AID 624172; Potency, µM (top dose mostly 45.6 µM), usual class: activators; 380,000 compounds, 0.007% hits
HEK293 tox-1 = cytotoxicity counter-screen for GLP-1 receptor inverse agonists. HEK293 cAMP-luciferase reporter cells, luminescence, 24 h. Potency, µM (titrated, usually from 38.3 µM), usual class: inhibitors. 410,000 compounds, 0.13% hits. AID 624418;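 further: loss of luciferase light is scored as toxicity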
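A 23 nL compound transfer followed 12 hours of cell culture at 37 deg C; exposure then lasted 24 hr. Luciferase assay detection reagent was dispensed and plates read for luminescence after a 12 min room-temperature wait.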
KCNH2 3.1 block = inhibitors of human KCNH2 3.1 potassium channel isoform; 340,000 compounds, 0.95% hits; U2OS KCNH2 3.1, thallium flux FluxOr; hits give low values; activity change, % (tested at about 1.8 µM);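 active means maximum activity change below -70%; inconclusive means maximum activity change from -70% to -50%; inactive means maximum activity change above -50%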;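 further: thallium influx rate constant from kinetic fluorescence after stimulation buffer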
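Channel expression came from 3.1 mutant virus (1.77 x 10^8 /mL) applied to suspended U2OS cells for 4 h. Flux was tracked with FluxOr dye plus Red40 quencher, and kinetic rate constants normalized to controls.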
GLS confirm = glutaminase (human) inhibition, hit confirmation; shares compounds with GLS inhibitor; biochemical glutaminase enzyme inhibition assay; Potency, µM (highest dose often 46.1 µM), actives largely listed as inhibitors; 35 tested, under 10 active; calls by dose curve
GLS HRP counter = counter-screen for glutaminase inhibitors: HRP coupled enzyme inhibition; shares compounds with GLS inhibitor; HRP/glutamate oxidase coupled Amplex Red fluorescence counterscreen; activity change, negative = inhibition, % at 46.1 µM; 35 tested, under 10 active; AID 624262
HEK293 tox-2 = reduces HEK-293 viability in glutaminase inhibitor counter-screen; shares compounds with GLS inhibitor; HEK-293 viability, CellTiter-Glo luminescence, 24 h; activity change, negative = cytotoxicity, % at 46.1 µM; 35 tested, under 10 active; AID 624264
A number is an active result; n = inactive; u = inconclusive; x = no result given; [ ] = dose if it differs, or a comment. In the library only some 2.8% were active in any assay of this set; here they are far more common. Unless noted, the call rests on the fitted dose curve; in most records, active means well fitted curve in the direction sought with a large enough effect; inconclusive means small, poorly fitted or top-dose-only effect, or another doubt; inactive means no such curve, though single readings can be large; an effect the other way counts as inactive or inconclusive.

SMILES | hERG WT inh | GLP-1R inv ag | GLS inhibitor | GLP-1R agonist | HEK293 tox-1 | KCNH2 3.1 block | others
O=C(c1ccc(CS(=O)c2ccccc2Cl)o1)N1CCN(c2ccccc2F)CC1 (configuration not stated) | x | u | n | x | u | x
COc1ccccc1NS(=O)(=O)c1ccc(O)c(NC(=S)NCC2CCCO2)c1 (configuration not stated) | n | n | u | n | n | n | GLS confirm=n;GLS HRP counter=n;HEK293 tox-2=n
CN(CC(=O)Nc1cc(Cl)cc(Cl)c1)Cc1cccs1 | n | 12.6µM | n | n | n | n
COc1ccc(NS(=O)(=O)c2ccc3c(c2)[C@H]2C=CC[C@H]2[C@@H](c2ccc(C(=O)O)cc2)N3)cc1 | n | n | 10µM | n | n | n | GLS confirm=3.26µM;GLS HRP counter=n;HEK293 tox-2=n
O=C(O)/C=C/c1ccc(S(=O)(=O)Nc2ccc3[nH]c(=O)[nH]c3c2)cc1 | n | n | u | n | n | n | GLS confirm=n;GLS HRP counter=n;HEK293 tox-2=n
O=C(NNC(=S)NCc1ccccc1)c1cccnc1 | n | n | n | n | n | n
COc1ccc(C2c3[nH]c4ccccc4c3CCN2Cc2ccoc2)c(F)c1 (configuration not stated) | n | 4.5µM | n | n | n | n
Cc1ccc(OCC(O)Cn2c(=N)n(CCN3CCCCC3)c3ccccc32)cc1 (configuration not stated) | n | u | n | n | u | u
CCc1ccccc1NC(=O)Cn1c(=O)n(CCCS(=O)(=O)C2CCCCC2)c(=O)c2ccccc21 | x | n | n | n | n | x
Oc1ccc(Nc2nc(-c3ccccc3)nc3ccccc23)cc1 | n | u | 7.9µM | n | n | n
COc1cc(CC(=O)OCC(=O)c2ccc[nH]2)cc(OC)c1OC | n | n | n | n | n | n
COc1ccc(C2c3[nH]c4ccc(OC)cc4c3CCN2C(=O)Nc2ccccc2)cc1 (configuration not stated) | x | 5.6µM | n | x | n | x
O=c1c2ccccc2[nH]c2ccc(F)cc12 | n | n | n | n | n | n
CC(=O)Nc1cccc(-c2ccnc3c2CC(C)(C(=O)Nc2cccc(C(F)(F)F)c2)O3)c1 (configuration not stated) | x | 11.2µM | n | n | n | x
CCCN1CCN(CCCNC(=O)c2ccc3c(Cl)c4c(nc3c2)CCCC4)CC1 | n | 5.01µM | n | n | u | n
Cc1ccc(C(OCC(O)CNC(CO)C(O)c2ccc([N+](=O)[O-])cc2)c2ccccc2)cc1 (configuration not stated) | n | 8.91µM | n | n | n | n
COc1cccc(/C=N/Nc2ncccc2[N+](=O)[O-])c1OC | n | u | n | n | n | u
O=C(Nc1ccccc1NC(=O)c1ccco1)c1ccco1 | n | n | x | n | n | x
CCCOc1ccc(CNC(=O)CCCN2C(=O)CSc3c2c(C)nn3-c2ccccc2)cc1 | x | u | n | x | n | x
CCOc1cc(/C=C2\CN(C)C/C(=C\c3ccc(O)c(OCC)c3)C2=O)ccc1O | n | u | n | n | u | n
COc1ccc(NS(=O)(=O)c2cc(N)ccc2N2CCCC2)cc1 | n | n | u | n | n | n | GLS confirm=n;GLS HRP counter=u;HEK293 tox-2=n
CCOc1ccc(Br)cc1S(=O)(=O)Nc1cccc(S(=O)(=O)N2CCOCC2)c1 | -223 | n | n | n | n | n
Cc1ccc(C)c(S(=O)(=O)Nc2ccc3oc(C)c(C(=O)O)c3c2)c1 | n | n | 12.6µM | n | n | n | GLS confirm=u;GLS HRP counter=n;HEK293 tox-2=n
CC(C)CN(CC(C)C)C(=S)NC1CCCCC1 | n | u | n | n | 10µM | n
NNC(=O)c1cc2ccccc2cc1NS(=O)(=O)c1ccccc1 | n | n | u | n | n | n | GLS confirm=n;GLS HRP counter=n;HEK293 tox-2=n
SMILES | hERG WT inh | GLP-1R inv ag | GLS inhibitor | GLP-1R agonist | HEK293 tox-1 | KCNH2 3.1 block | others
Cc1c(C(=O)N(C)C2CCCCC2)sc2ncnc(N3CCN(c4ccccc4)CC3)c12 | n | u | n | n | n | n
O=S(=O)(c1ccccc1)c1nnn2c1nc(N1CCN(c3ccccc3)CC1)c1cc(Cl)ccc12 | x | n | n | x | n | x
CCC(C(=O)NC1CCCCC1)n1nc(C)c2sc3ccccc3c2c1=O (configuration not stated) | x | n | n | x | n | x
O=C(Oc1ccccc1F)c1nc(SCc2ccccc2F)ncc1Cl | x | n | n | x | n | x
c1ccc(-n2nnnc2Sc2n[nH]c(-c3ccncc3)n2)cc1 | -200 | n | n | n | n | -189
COc1ccccc1NS(=O)(=O)c1cc(NC(=O)c2cc[n+]([O-])cc2)ccc1N1CCCC1 | n | n | 11.2µM | n | n | n | GLS confirm=n;GLS HRP counter=n;HEK293 tox-2=n
Cc1ccc(C(CC(=O)N2CCCCC2)c2ccccc2)c(O)c1C (configuration not stated) | n | u | n | n | n | n
COc1ccccc1NC(=O)Cn1cc(C#N)c2ccccc21 | -254 | n | n | n | n | n
CCOC(=O)c1c[nH]c2cc(OCC(C)C)c(OCC(C)C)cc2c1=O | x | x | n | n | x | x
CCOC(=O)CN(C)Cc1cn(C)nc1-c1ccc(Oc2ccccc2)cc1 | n | u | n | n | n | n
CC(C)(C)OC(=O)N1CCC(c2c(C(=O)NCCN3CCOCC3)cnn2-c2ccccc2)CC1 | x | n | n | x | n | x
Cc1ccccc1N=C(NOCc1ccc(Cl)cc1Cl)c1nonc1N | n | n | n | n | n | n
CC(=O)NCCC(=O)Nc1cc(S(=O)(=O)N2CCOCC2)ccc1Oc1ccc(F)cc1 | n | n | n | n | n | n
O=C(O)c1ccc(S(=O)(=O)Nc2ccc(O)c(Sc3nc4ccccc4s3)c2)cc1 | n | n | u | n | n | n | GLS confirm=u;GLS HRP counter=u;HEK293 tox-2=n
CCOC(=O)N1CCC(Nc2cccc(SC)c2)CC1 | n | n | n | n | n | -71
CCCCCOc1ccc(CSC(=N)N)cc1[N+](=O)[O-] | n | u | n | n | n | -96
COc1ccc(/C=N\NC(=O)CNC(=O)C(c2ccccc2)c2ccccc2)cc1[N+](=O)[O-] | n | u | n | n | n | n
CC1(C)S[C@@H]2[C@H](NC(=O)C(C(=O)Oc3ccc4c(c3)CCC4)c3ccccc3)C(=O)N2[C@H]1C(=O)O (some centres not stated) | x | x | 7.9µM | n | x | x

Assay outcomes: PubChem BioAssay, National Center for Advancing Translational Sciences (NCATS)
